From PubChem BioAssay (NCATS)
Results filed as inconclusive are left out. Activity calls are given as the source filed them. Calls come from the whole dose curve; as a rule, active = well fitted cell-killing curve with a large enough effect; inconclusive = small, poorly fitted or top-dose-only effect; inactive = flat fitted curve, though single readings scatter.

Assay: Cell Viability - LYMP2-018 (AID 985);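 note: compound exposure lasted 24 hr at 37 °C; nearly all actives have a fitted effect of over 50% in size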
Details: LYMP2-018 lymphoblastoid cells, viability (qHTS); series mostly up to 92.2 µM; activity change, negative = cytotoxicity: at the top concentration
Description: NIH Chemical Genomics Center [NCGC]
NIH Molecular Libraries Screening Centers Network [MLSCN]
National Institutes of Environmental Health Sciences [NIEHS]
National Toxicology Program [NTP]
We have developed a 1536-well cell-based assay for quantitative high throughput screening (qHTS) against a number of cell lines to determine in vitro cytotoxicity of small molecules. This particular assay uses a human lymphoblastoid cell line (LYMP2-018) purchased from Coriell Institute for Medical Research.
NCGC Assay Protocol Summary:
The CellTiter-Glo luminescent cell viability assay (Promega) is a homogeneous method to measure the number of viable cells in culture. The end point readout of this assay is based on quantitation of intracellular ATP, an indicator of metabolic activity, using the luciferase reaction. Luciferase catalyzes the oxidation of beetle Luciferin to oxyluciferin and light in the presence of ATP. The luminescent signal is proportional to amount of ATP present.
Using the CellTiter-Glo luminescent cell viability assay, the amount of cellular ATP was measured in the lymphoblastoid cell line with complete culture medium following compound treatment for 24 hours. The assay was performed in opaque white Kalypsys 1536-well plates. In the screen, tetraoctylammonium bromide was used as positive control. Library compounds were measured for their ability to cause acute toxicity in the cell line, as reflected by a decrease in intracellular ATP levels, in a concentration-dependent manner. […] AC50 values were determined from concentration-response data modeled with the standard Hill equation.
qHTS protocol for CellTiter Glo lymphoblastoid cellular assay
[Step] [Parameter] [Value] [Description]
1. Reagent; 5 uL; 2500 lymphoblastoid cells/well
2. Time; 5 hr; 37 C incubation
4. Controls; 23 nL; Tetraoctylammonium bromide 6.4pM to 92 uM
5. Time; 24 hr; 37 C incubation
6. Reagent; 5 uL; CellTiter Glo reagent
7. Time; 30 min; Room Temperature
8. Detection; Luminescence; Viewlux plate reader
Keywords: cell viability, cytotoxicity, lymphoblastoid cell line, luminescence, NTPHTS, NTPHTS_NCGC, NIEHS, DSSTox, MLSMR, MLSCN, NIH Roadmap, qHTS, NCGC
Potency is the fitted concentration of half-maximal effect.

| SMILES | activity change, negative = cytotoxicity | Potency |
| --- | --- | --- |
| O=C(N[C@H](CO)[C@H](O)c1ccc([N+](=O)[O-])cc1)C(Cl)Cl | -8.78% (inactive) | – |
| Cc1cc(NS(=O)(=O)c2ccc(N)cc2)no1 | -4.33% (inactive) | – |
| Cc1ncc([N+](=O)[O-])n1CCO | -3.59% (inactive) | – |
| CN(C)c1ccc(C(=C2C=CC(=[N+](C)C)C=C2)c2ccc(N(C)C)cc2)cc1 | – | 2000 nM (active) |
| Cc1noc(NS(=O)(=O)c2ccc(N)cc2)c1C | -0.394% (inactive) | – |
| O=C(O)c1cc(=O)[nH]c(=O)[nH]1 | -14.6% (inactive) | – |
| CC1=NN(c2ccccc2)C(=O)C1 | -9.27% (inactive) | – |
| Cc1nnc(NS(=O)(=O)c2ccc(N)cc2)s1 | -16.3% (inactive) | – |
| NC(N)=NC(N)=NCCc1ccccc1 | -26.3% (inactive) | – |
| CC[C@H](C)C(=O)O[C@H]1C[C@@H](C)C=C2C=C[C@H](C)[C@H](CC[C@@H]3C[C@@H](O)CC(=O)O3)[C@H]21 | -28.8% (inactive) | – |
| CCc1cc(C(N)=S)ccn1 | -14.5% (inactive) | – |
| Cc1ccnc2c1NC(=O)c1cccnc1N2C1CC1 | -8.69% (inactive) | – |
| NNC(=O)c1ccncc1 | 3.39% (inactive) | – |
| C[C@]12C=CC(=O)C=C1CC[C@@H]1[C@@H]2C(=O)C[C@@]2(C)[C@H]1CC[C@]2(O)C(=O)CO | -9.77% (inactive) | – |
